According to PubChem BioAssay AID1236 (Emory University Molecular Libraries Screening Center, 2008):
The campaign covered roughly 220,000 compounds. About 800 (0.36%) were called active. The sample holds actives, similar compounds and a random draw of the others, so the mix is not that of the screen. A number with no mark means an inactive call.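 The calls were made as follows: active = inhibition above about 50% (limit read from the data); inactive = the rest.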

Each compound was assayed on calpain II (m-calpain), Sus scrofa (assay: m-calpain protease activity blockers – biochemical, fluorogenic peptide substrate, 1536-well, primary screen (AID 1236)). Details: purified calpain II, 30 min, at 16 µM, stronger effect = higher value.

Compound | inhibition
FC(F)(F)c1nnc2ccc(N3CCN(c4ccccc4)CC3)nn12 | 8.02%
COc1ccc(O[C@H]2C=C[C@@H](c3ccccc3)O[C@@H]2CO/N=C/C[C@@H]2C=C[C@H](OC(C)=O)[C@@H](COC(C)=O)O2)cc1 | 27%
CN(C)CCCSc1ccccc1NC(=O)/C=C/c1ccccc1 | -17.5%
Cc1ccc(C)c2c1cc(C)c1nnc(SCC(=O)Nc3cccc(C(=O)O)c3)n12 | -13.6%
CCc1cc(-c2n[nH]c(=S)n2CC(C)C)cs1 | 44.2%
O=[N+]([O-])c1ccc(N2CCN(S(=O)(=O)c3ccc4ccccc4c3)CC2)cc1NCc1ccco1 | -59%
Cc1ccccc1C(=O)OC1OC(=O)C(Cl)=C1Nc1ccccc1 (centres undefined) | -2.86%
Cc1ccc(-n2ncc3c(Nc4cccc(C(=O)O)c4)ncnc32)cc1 | 10.2%
COC(=O)Cn1c(O)c(N=NC(=O)OC)c2ccccc21 | -10.4%
Cn1nc(C(C)(C)C)c(NC(=O)c2sccc2Cl)c1C(C)(C)C | -8.61%
O=C(NCCc1csc(-c2ccccc2)n1)c1ccccc1F | 18.7%
COc1ccc(Cl)cc1NC(=O)CN(C)Cc1ccc(OC)c(OC)c1 | 30.5%
Oc1c(Cl)cc(Cl)c(Cl)c1Cc1c(O)c(Cl)cc(Cl)c1Cl | 109% (active)
COc1ccc(C(=O)C2CCCN(C(=O)c3cc4nc(C)cc(C)n4n3)C2)cc1F (centres undefined) | -25.8%
CC(=NCc1ccco1)c1c(C(F)(F)F)[nH]n(-c2nc3ccccc3s2)c1=O | -91.3%
COc1cc(/C=N/O)cc(Br)c1OCc1cccc(Cl)c1 | 56.7% (active)
Cc1ccc2nc(-c3ccccc3)cc(C(=O)O)c2c1 | -19.3%
N=c1oc2ccccc2cc1C(=O)N/N=C/c1ccccc1 | 14.5%
CC1=NNC(=O)C1CCC(=O)N/N=C(\C)c1ccc(Cl)cc1 (centres undefined) | -20.4%
COc1cc(NC(=O)c2ccccc2NS(=O)(=O)c2ccc(Cl)s2)cc(OC)c1 | -32.1%
O=C(NCCNc1ccc([N+](=O)[O-])cc1)c1cccc2c(Br)cccc12 | -5.43%
CCCCCn1c(=O)c(C(=O)OCC)c(Cl)c2ccccc21 | -1.97%

Compound | inhibition
O=C1OC(OC(=O)c2ccccc2Br)C(N2CCOCC2)=C1Cl (centres undefined) | -3.83%
CCCc1cc(-c2n[nH]c(=S)n2Cc2ccccc2)cs1 | 67.9% (active)
CC(C)(C)NC(=O)C(=O)NN=C1CCCCCCC1 | -5.09%
CSCCC(NS(=O)(=O)c1ccc2c(c1)oc(=O)n2C)C(=O)NC1CCCc2ccccc21 (centres undefined) | 30.2%
CCCCSc1nc2ccccc2[nH]1 | -22.6%
CCn1c(SCC(=O)N/N=C/c2ccccc2OCC(=O)O)nnc1-c1ccc(C(C)(C)C)cc1 | -10.5%
COc1ccc(C(=O)Nc2ccc(S(=O)(=O)Nc3onc(C)c3C)cc2)cc1OC | 29.6%
CC1(C)OC(=O)C(=CSc2ccc(C(C)(C)C)cc2)C(=O)O1 | -10.7%
Nc1cc(C(F)(F)F)ccc1N1CCOCC1 | -2.56%
Cc1nc(NC2=NC(C(=O)Nc3ccc(Cl)cc3)CC(=O)N2)nc2ccccc12 (centres undefined) | 6.9%
C=CCn1c(CCc2ccc(OC(C)C)cc2)n[nH]c1=S | -15.1%
Cc1c(C(=O)c2cccc([N+](=O)[O-])c2)c2ccccn2c1CCC#N | 10.5%
Nc1ccccc1Sc1ccc(C(F)(F)F)cc1[N+](=O)[O-] | 87.2% (active)
CCNC(=S)N1CCN(C(=O)c2ccco2)CC1 | -6.94%
O=C(Nc1ccc2c(c1)CCC2)c1cccc(S(=O)(=O)Nc2ccccc2Cl)c1 | 55.1% (active)
C/C(=N/NC(=S)Nc1ccccc1)c1ccc2c(c1)OCO2 | -6.26%
CCOC(=O)c1c(C)nn(-c2ncccc2NC(=O)CCC(=O)O)c1C | 10.4%
CC(C)CNC(=O)CC(c1ccccc1)c1c(O)ccc2ccccc12 (centres undefined) | -74.9%
N#Cc1ccc(N2Cc3ccccc3/C2=N/C(=O)Nc2ccc(Cl)cc2)cc1 | -5.24%
CCc1nnc(NC(=O)CCCSc2nc3ccccc3[nH]2)s1 | 2.67%
O=C(Nc1ccc(S(=O)(=O)Nc2nccs2)cc1)c1cc(-c2ccncc2)nc2ccccc12 | -37.6%
CCC(C(=O)OCC(=O)Nc1ccccc1-c1ccccc1)c1ccccc1 (centres undefined) | 56.9% (active)
